Our source for the sensor-assay potency score (higher = more potent) values is the OligoGym collection.
Also: reference of the scale not given here.

The target of the assay is AP1S1. Put plainly: pooled miR-30 sensor sort-seq; sequence = guide strand. Conditions: shRNA.
Turning to TTATAGACAACTTTGAGGTCCC, the sensor-assay potency score (higher = more potent) came out at 0.854.
Take ATATCTCTTATAGACAACTTTG: the sensor-assay potency score (higher = more potent) was -1.12.
Regarding TCGCGCACCATCTTCTTCCGTT, the sensor-assay potency score (higher = more potent) is -0.362.
Under TTGCAGTAGGTCAGCCTGCTCG stands -0.856; under TATCTCTTATAGACAACTTTGA, -1.08; under TATATTTACAGTTATTAGGGAG, 0.379.
Under TTGTCTAAGAGCTCCACGTATC stands -1.02; under TAAGAGCTCCACGTATCGGTGG, 0.135.
The sequence ATAGACAACTTTGAGGTCCCTC displayed a sensor-assay potency score (higher = more potent) of 0.0527.
In the case of TCTAAGAGCTCCACGTATCGGT, the sensor-assay potency score (higher = more potent) is 0.301.
Regarding TTTCAGCACACTCTTCTTGGAG, the sensor-assay potency score (higher = more potent) is -0.813.
TCTCTTATAGACAACTTTGAGG: the sensor-assay potency score (higher = more potent) was -1.16.
For the sequence TCCAGCTCGCACACACTGCCAA, the sensor-assay potency score (higher = more potent) is -0.956.
Consider TTGAAGATGATGTCCAGCTCGC, for which the sensor-assay potency score (higher = more potent) came out at 0.319.
As for TGTGATGAGCTCATTGTCTTGG, the sensor-assay potency score (higher = more potent) turned out to be 0.479.
For the sequence TCTTATAGACAACTTTGAGGTC, the sensor-assay potency score (higher = more potent) is -0.45.
Consider TTTGCAGCCGCAGTTTTCCCTG, for which the sensor-assay potency score (higher = more potent) is -0.931.
Regarding TTTGAGGTCCCTCCACTCCAGG, the sensor-assay potency score (higher = more potent) was -1.48.
Consider TTCTTCCGTTCCTTGTCCGAAG, for which the sensor-assay potency score (higher = more potent) was -0.991.
